Sampled rows, rich in hits. Any-hit rate of the full collection: about 3.6%.
Pf apPOL block = Pf-apPOL DNA polymerase inhibition. Recombinant Pf-apPOL, molecular beacon fluorescence, 1.5 h. inhibition, % at 10 µM. hit rate 0.25% among 210,000. AID 1794808
mHTT-CaM PPI inh = mHTT-calmodulin interaction abrogation | P42858 | AlphaScreen His-mHTT/GST-CaM binding, luminescence | inhibition, % at 15 µM | hit rate 3.6% among 190,000
Numbers stand for hits; . = inactive; / = no result given. Cut-off read from the data, not from the text of the source: active = inhibition above about 50%; inactive = the rest.

SMILES	Pf apPOL block	mHTT-CaM PPI inh
CC1C(=O)N(c2ccc(F)cc2F)CCN1C(=O)c1ccc(Cl)cc1 (centres undefined)	.	.
COc1ccc(NC(=O)CCCn2nc([N+](=O)[O-])c(Cl)c2C)cc1OC	.	.
Cc1ccc(NC(=O)C2(c3ccccc3)CCOCC2)cc1	.	.
CC1CCCN(C(=O)C2CCN(c3cnc(N4CCSCC4)nc3)CC2)C1 (centres undefined)	.	.
CCC(=O)N1CCc2sc(C(=O)N3CCN(CC)CC3)cc2C1	.	.
Cc1cc(=O)n(C)c(=O)n1CCCCN1CCCC1	/	.
O=[N+]([O-])c1ccc(C2Nc3c(cccc3[N+](=O)[O-])C3C=CCC32)cc1 (centres undefined)	.	.
O=c1[nH]c2ccc(Cl)cc2c(-c2ccccc2)c1C1=NOC(c2ccccc2)C1 (centres undefined)	.	100
Cc1cc(C)cc(N2C(=O)CSC2c2ccccc2Br)c1 (centres undefined)	.	.
Cc1ccc2ccc(C(Nc3ccccn3)c3ccc(F)cc3)c(O)c2n1 (centres undefined)	.	70.0
COc1ccc(NC(=O)c2c(NC(=O)CNCCO)sc3c2CCC3)cc1	.	62
CCc1ccc(CNC(=O)C2CCc3nc(N4CCOCC4)ncc3C2)cc1 (centres undefined)	.	.
COc1ccc(-c2nc3cccnc3n2C2CCN(C(=O)CCc3ccccc3)C2)cc1 (centres undefined)	.	86.4
CCCNC(=O)C1CCN(c2ncccc2-c2nc(-c3cccc(C)c3)no2)CC1	.	.
CN1CCCc2cc(C(=O)N3CCN(C4CCCCC4)CC3)sc21	.	.
O=C(NCCc1ccc(Cl)cc1)c1ccc2c(c1)NC(=O)C(N1CCCC1)S2 (centres undefined)	.	.
CCC(Sc1nnnn1-c1ccccc1)C(=O)Nc1nc2ccccc2s1 (centres undefined)	.	51.5
CCOC(=O)c1nc(C)sc1C(=O)C=CN(C)C	.	/
COc1ccc(C)cc1NC(=O)N1CCn2cccc2C1Cc1ccccc1 (centres undefined)	.	.
COc1ccc(C)cc1NC(=O)CN1CCC(c2nc(-c3cccc(F)c3)no2)CC1	.	.
Cc1ccc(N2COc3cc4c(cc3C2)OCO4)cc1	.	.
O=C(Nc1cccc([N+](=O)[O-])c1)c1ccc2nc(N3C(=O)CCC3=O)sc2c1	.	.
Cc1ccc(/C=C2\Sc3ccccc3N(CC(=O)NCCCN(C)c3ccccc3)C2=O)cc1	.	.
CC1CN(S(=O)(=O)c2ccc(C(=O)Nc3nnc(-c4ccno4)o3)cc2)CC(C)O1 (centres undefined)	.	.
COc1cccc2ccc(/C=C/c3cccc([N+](=O)[O-])c3)nc12	.	.
SMILES	Pf apPOL block	mHTT-CaM PPI inh
Cn1ccc2c(-c3ccc4[nH]ccc4c3)cc3c(c21)C1CCC3O1 (centres undefined)	.	56
O=C(Cc1ccc(F)cc1)n1nnc2ccccc21	.	.
O=C(O)c1cc(=O)cc(C(=O)O)o1	/	.
COc1ccc(OC)c(S(=O)(=O)n2nnc3cc(Cl)ccc32)c1	.	100
Cc1ccc(/C=C2\Sc3ccccc3N(CC(=O)NCc3ccccn3)C2=O)cc1	.	80
O=C(NC1CC1)c1nc(N2CCCCCC2)c2oc3ccccc3c2n1	.	51.5
COc1ccc(Cl)cc1NC(=O)N1CC(=O)Nc2ccccc21	.	.
O=C(c1ccc(F)cc1)N1CCCC(c2ccnc(Nc3ccccc3)n2)C1 (centres undefined)	.	.
O=C(CN1C(=O)c2ccccc2S1(=O)=O)N1CCCCC1	.	.
Cc1ccnc(N2CCCC(C(=O)N3CC=C(c4ccccc4)CC3)C2)n1 (centres undefined)	.	68.1
Cc1ccc(-c2csc(=Nc3ccccc3)n2CCO)cc1	.	52.0
O=C(c1ccc(C(F)(F)F)cc1)N1CCC(n2c(-c3ccco3)nc3cccnc32)C1 (centres undefined)	.	91.0
CC(=O)N1CCN(CC(=O)N2N=C(c3ccc(C)c(C)c3)CC2c2ccccc2)CC1 (centres undefined)	.	.
COc1cc(/C=C2\C(=O)ON=C2C)cc(Br)c1OCc1ccc(F)cc1	.	.
CC(C)CCNC(=O)N1CCN(Cc2nc3cccnc3n2-c2ccccc2)CC1	.	.
CNc1cc(Nc2ccccc2)c2c3c(onc13)-c1ccccc1C2=O	.	98
Cc1ccc(C)c(NS(=O)(=O)c2cc3c(s2)CCN(C(=O)C2CCC2)C3)c1	.	.
Cc1nc(-c2cnccn2)[nH]c(=O)c1C	.	70.8
CC(=O)c1c(C(C)=O)c(C)n(-c2cc(Br)ccc2O)c1C	.	.
COC(=O)NC1CCN(c2ccccc2C(=O)N2CCCCC2C)CC1 (centres undefined)	.	.
O=C(NCc1cccc(Cl)c1)C1CCN(c2cncnc2N2CCCC2)CC1	.	52
O=C(CSc1ccc(F)cc1)Nc1nnc(Cc2cccs2)o1	.	.
O=[N+]([O-])c1ccc(C2Nc3cc(Br)ccc3C3C=CCC32)cc1 (centres undefined)	/	.
COC(=O)c1cnc2nc(C)ccc2c1Nc1ccc(Cl)cc1	.	62
O=C(O)c1cncc(-c2ccccc2)c1	80	/
CCn1c(C2CCN(S(=O)(=O)c3cc(F)cc(F)c3)C2)nc2ccncc21 (centres undefined)	.	.
O=C(O)C1=CC(=C(c2ccc(O)c(C(=O)O)c2)c2ccc(O)c(C(=O)O)c2)C=CC1=O	92.1	/

Compound activity (PubChem)
